These results are taken from paper PMC12820563, “FoxP3 forms a head-to-head dimer in vivo and stabilizes its multimerization on adjacent microsatellites”.

The full ranking holds about 16,000 sequences; the median of “rpm ratio (pull-down/input)” is about 0.94, and the highest 2% start at about 1.7. The entries come from a sample that favours the highest values as a whole.

The test concerns the target T1, MBP-FoxP1dN (Mus musculus, UniProt P58462 326-579).
T1 sequence: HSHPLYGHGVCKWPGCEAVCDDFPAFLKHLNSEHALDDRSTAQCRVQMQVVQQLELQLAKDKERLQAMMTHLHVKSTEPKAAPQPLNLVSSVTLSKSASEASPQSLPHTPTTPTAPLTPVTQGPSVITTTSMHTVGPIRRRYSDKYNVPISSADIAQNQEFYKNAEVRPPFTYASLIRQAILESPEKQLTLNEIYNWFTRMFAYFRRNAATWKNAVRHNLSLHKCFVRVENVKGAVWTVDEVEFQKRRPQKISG
Kind of test: PD-seq (MBP pull-down with sequencing); 20 mM Tris-HCl pH 7.5, 100 mM NaCl, 1.5 mM MgCl2, 0.4 uM protein, 0.1 uM dsDNA library, 30 min, room temperature, amylose pull-down; high values mean tight binding. The following applies: protein: recombinant; tags: His6-MBP; chain copies: 2; dsDNA, one strand shown. The essentials:
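His6-MBP-tagged mouse FoxP3 or FoxP1 fragment lacking the N-terminus, expressed in E. coli, was mixed at 0.4 µM with 0.1 µM Klenow-filled double-stranded degenerate DNA library. Incubation was 30 min at room temperature in Tris pH 7.5 buffer with NaCl and MgCl2. Complexes were caught on amylose resin and washed three times; DNA was released with proteinase K, PCR-barcoded and Illumina-sequenced. Binding is reads-per-million enrichment, pull-down over input, with replicates pooled.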
Take “GATGATTGTTCTCCCAGCTGATGAATTGCTTCCTTCGAGTAAACAAATTTTCCTAATCTTTCTGTTCAAGCGCCATCTAC”: the binding signal is 1.06 RPM ratio (pull-down/input).

As to “GATGATTGTTCTCCCAGCTGATGAATTTGCAAAATCGAGTAAACAAATTTTCCTAATCTTTCTGTTCAAGCGCCATCTAC”, the binding signal was 1.13 RPM ratio (pull-down/input).

As to “GATGATTGTTCTCCCAGCTGATGAATTGTACTCATCGAGTAAACAAATTTTCCTAATCTTTCTGTTCAAGCGCCATCTAC”, the binding signal was 1.04 RPM ratio (pull-down/input).

As for “GATGATTGTTCTCCCAGCTGATGAATTGAATAAGTCGAGTAAACAAATTTTCCTAATCTTTCTGTTCAAGCGCCATCTAC”, the binding signal is 0.918 RPM ratio (pull-down/input). Regarding “GATGATTGTTCTCCCAGCTGATGAATTGATGATATCGAGTAAACAAATTTTCCTAATCTTTCTGTTCAAGCGCCATCTAC”, the binding signal is 1.21 RPM ratio (pull-down/input). With “GATGATTGTTCTCCCAGCTGATGAATTTCTATTATCGAGTAAACAAATTTTCCTAATCTTTCTGTTCAAGCGCCATCTAC”, the binding signal is 1.48 RPM ratio (pull-down/input). With “GATGATTGTTCTCCCAGCTGATGAATTCAACACATCGAGTAAACAAATTTTCCTAATCTTTCTGTTCAAGCGCCATCTAC”, the binding signal was 1.3 RPM ratio (pull-down/input). Consider “GATGATTGTTCTCCCAGCTGATGAATTGTTGTTTTCGAGTAAACAAATTTTCCTAATCTTTCTGTTCAAGCGCCATCTAC”, for which the binding signal is 3.52 RPM ratio (pull-down/input). As to “GATGATTGTTCTCCCAGCTGATGAATTTCTGTACTCGAGTAAACAAATTTTCCTAATCTTTCTGTTCAAGCGCCATCTAC”, the binding signal was 0.909 RPM ratio (pull-down/input). Consider “GATGATTGTTCTCCCAGCTGATGAATTCATATTCTCGAGTAAACAAATTTTCCTAATCTTTCTGTTCAAGCGCCATCTAC”, for which the binding signal is 0.83 RPM ratio (pull-down/input).

As for “GATGATTGTTCTCCCAGCTGATGAATTCCGAGAGTCGAGTAAACAAATTTTCCTAATCTTTCTGTTCAAGCGCCATCTAC”, the binding signal was 0.749 RPM ratio (pull-down/input).

Consider “GATGATTGTTCTCCCAGCTGATGAATTTGTTGTATCGAGTAAACAAATTTTCCTAATCTTTCTGTTCAAGCGCCATCTAC”, for which the binding signal is 2.21 RPM ratio (pull-down/input).

With “GATGATTGTTCTCCCAGCTGATGAATTAGTTGCATCGAGTAAACAAATTTTCCTAATCTTTCTGTTCAAGCGCCATCTAC”, the binding signal is 1.65 RPM ratio (pull-down/input). In the case of “GATGATTGTTCTCCCAGCTGATGAATTAACGAGCTCGAGTAAACAAATTTTCCTAATCTTTCTGTTCAAGCGCCATCTAC” it was 0.81 RPM ratio (pull-down/input); in that of “GATGATTGTTCTCCCAGCTGATGAATTGTGCCTATCGAGTAAACAAATTTTCCTAATCTTTCTGTTCAAGCGCCATCTAC”, 1.09 RPM ratio (pull-down/input); in that of “GATGATTGTTCTCCCAGCTGATGAATTCTTTTGGTCGAGTAAACAAATTTTCCTAATCTTTCTGTTCAAGCGCCATCTAC”, 1 RPM ratio (pull-down/input). For the sequence “GATGATTGTTCTCCCAGCTGATGAATTCAGTCTATCGAGTAAACAAATTTTCCTAATCTTTCTGTTCAAGCGCCATCTAC”, the binding signal is 0.905 RPM ratio (pull-down/input). In the case of “GATGATTGTTCTCCCAGCTGATGAATTTGATTGCTCGAGTAAACAAATTTTCCTAATCTTTCTGTTCAAGCGCCATCTAC”, the binding signal was 1.16 RPM ratio (pull-down/input). With “GATGATTGTTCTCCCAGCTGATGAATTATCCGCATCGAGTAAACAAATTTTCCTAATCTTTCTGTTCAAGCGCCATCTAC” the figure was 1.15 RPM ratio (pull-down/input); with “GATGATTGTTCTCCCAGCTGATGAATTGTGAAGCTCGAGTAAACAAATTTTCCTAATCTTTCTGTTCAAGCGCCATCTAC”, 0.905 RPM ratio (pull-down/input).

Take “GATGATTGTTCTCCCAGCTGATGAATTCTTATGTTCGAGTAAACAAATTTTCCTAATCTTTCTGTTCAAGCGCCATCTAC”: the binding signal was 1.21 RPM ratio (pull-down/input).

For “GATGATTGTTCTCCCAGCTGATGAATTGGATGCGTCGAGTAAACAAATTTTCCTAATCTTTCTGTTCAAGCGCCATCTAC”, the binding signal was 1.29 RPM ratio (pull-down/input). Consider “GATGATTGTTCTCCCAGCTGATGAATTGTTCGTTTCGAGTAAACAAATTTTCCTAATCTTTCTGTTCAAGCGCCATCTAC”, for which the binding signal is 1.15 RPM ratio (pull-down/input). Consider “GATGATTGTTCTCCCAGCTGATGAATTAAGTCCTTCGAGTAAACAAATTTTCCTAATCTTTCTGTTCAAGCGCCATCTAC”, for which the binding signal is 0.887 RPM ratio (pull-down/input). In the case of “GATGATTGTTCTCCCAGCTGATGAATTACTGATATCGAGTAAACAAATTTTCCTAATCTTTCTGTTCAAGCGCCATCTAC” it was 1.18 RPM ratio (pull-down/input); in that of “GATGATTGTTCTCCCAGCTGATGAATTGTTAGTTTCGAGTAAACAAATTTTCCTAATCTTTCTGTTCAAGCGCCATCTAC”, 1.7 RPM ratio (pull-down/input).

Take “GATGATTGTTCTCCCAGCTGATGAATTTATTAAATCGAGTAAACAAATTTTCCTAATCTTTCTGTTCAAGCGCCATCTAC”: the binding signal was 1.39 RPM ratio (pull-down/input). Regarding “GATGATTGTTCTCCCAGCTGATGAATTTTTGTTGTCGAGTAAACAAATTTTCCTAATCTTTCTGTTCAAGCGCCATCTAC”, the binding signal was 2.85 RPM ratio (pull-down/input). For “GATGATTGTTCTCCCAGCTGATGAATTATTACTATCGAGTAAACAAATTTTCCTAATCTTTCTGTTCAAGCGCCATCTAC”, the binding signal was 1.21 RPM ratio (pull-down/input).

As to “GATGATTGTTCTCCCAGCTGATGAATTAGTAGTATCGAGTAAACAAATTTTCCTAATCTTTCTGTTCAAGCGCCATCTAC”, the binding signal was 1.2 RPM ratio (pull-down/input). As to “GATGATTGTTCTCCCAGCTGATGAATTTTGAATTTCGAGTAAACAAATTTTCCTAATCTTTCTGTTCAAGCGCCATCTAC”, the binding signal was 0.984 RPM ratio (pull-down/input). For the sequence “GATGATTGTTCTCCCAGCTGATGAATTTAGTTTATCGAGTAAACAAATTTTCCTAATCTTTCTGTTCAAGCGCCATCTAC”, the binding signal was 1.89 RPM ratio (pull-down/input).
